Measured values from PubChem BioAssay (NCI).
Several values for one entry are separate records, joined by “and”; a condition that tells them apart may be missing. Identical values can stand only once. The panel holds about 83,000 compounds, 20% with a hit somewhere; the sample as a whole holds those more often.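 Note: values are percent growth. 100 is the growth of untreated cells, values between 100 and 0 indicate rising inhibition; between -100 and 0 indicates cell death.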 Unmarked numbers belong to inactive results. Activity calls are given as the source filed them. The calls were made as follows: active = growth percent below 10; inactive = the rest.

Test system: MDA-MB-468 breast
Assay: NCI-60 one-dose screen, 48 h (100 = growth as untreated, 0 = no growth, -100 = all killed)
Conditions: 10 µM unless noted

**Q.** With CCN(CC)CCCC(C)N/C(=C1\C(=O)NC(=O)\C1=C(/NC(C)CCCN(CC)CC)c1cccc(OC)c1)c1cccc(OC)c1 (stereo not given) as the compound, how does the growth read?
**A.** -42.6% (active)

**Q.** With O=C1N=NC2=C1c1c3ccccc3c(O)n1CC2 as the compound, how does the growth read?
**A.** 96.6%

**Q.** With CC/C(=C(/c1ccc(Cl)cc1)c1ccc(OCCN2CCCCC2)cc1)c1ccc(OC)cc1 as the compound, how does the growth read?
**A.** 26.5%

**Q.** For O=C(O)C1C2CC3C(OC(=O)C31)C2Br (stereo not given), which growth is on record?
**A.** 93.2% and 72.3%

**Q.** Which growth does the source give for COc1cc(C(=O)/C=C/c2c(Cl)nc3sccn23)cc(OC)c1OC here?
**A.** 60.1%

**Q.** How did the growth turn out when CC1(C)CC(=O)C2=C(C1)OC1=C(C(=O)CC(C)(C)C1)C2c1ccc(OCc2cn(-c3ccc(F)cc3F)nn2)cc1 was run?
**A.** 103%

**Q.** For Oc1ccc(CSc2nnc(-c3ccc(Br)cc3)n2-c2ccccc2)c2cccnc12, which growth is on record?
**A.** 36.1%

**Q.** How did the growth turn out when CSc1nc(-c2cccs2)c2c(N)[nH]nc2n1 was run?
**A.** 117%

**Q.** With Cn1cc(-c2csc(-c3cn(CCNC(=O)OC(C)(C)C)c4ccccc34)n2)c2cccnc21 as the compound, how does the growth read?
**A.** 23.4%

**Q.** How did the growth turn out when O=C1/C(=C\c2cn(C(=O)c3ccc(Cl)cc3)c3ccccc23)c2ccccc2N1c1c(Cl)cccc1Cl was run?
**A.** 97.7%

**Q.** With N#Cc1cccc(-c2ccc3c(c2)NC(=O)/C3=C\c2ccc[nH]2)c1 as the compound, how does the growth read?
**A.** -20.1% (active)

**Q.** Which growth does the source give for C/C(=C(/c1ccc(O)cc1)c1ccc(OCCN2CCCC2)cc1)c1ccccc1 here?
**A.** 34.7%

**Q.** How did the growth turn out when O=C(NCCCNc1cc(-c2cn(-c3ccccc3)nc2-c2cccc(O)c2)ccn1)c1cccc(O)c1 was run?
**A.** 29.3%

**Q.** With COc1ccc(-c2nnc3c4[nH]cnc4ncn23)c(OC)c1 as the compound, how does the growth read?
**A.** -16.2% (active)

**Q.** Which growth does the source give for C=C1C(=O)O[C@H]2[C@H]1CC/C(COC(=O)NCc1cc(OC)c(OC)c(OC)c1)=C\CC[C@@]1(C)O[C@@H]21 here?
**A.** 35.4%

**Q.** How did the growth turn out when CCOC(=O)c1ccc(NC2=C(Cl)C(=O)c3nc(C)ccc3C2=O)cc1 was run?
**A.** -24.6% (active)

**Q.** With O=C(CC(C(=O)c1ccccc1)N1CCN(Cc2ccccc2)CC1)c1ccccc1 (stereo not given) as the compound, how does the growth read?
**A.** 70.1%

**Q.** For COc1cc(C(=O)C[n+]2ccc3ccccc3c2)cc(OC)c1OC, which growth is on record?
**A.** 98.3%

**Q.** How did the growth turn out when COc1ccc(C2CC(c3cnccn3)=NN2)cc1OC (stereo not given) was run?
**A.** 105%

**Q.** Which growth does the source give for CCOc1ccc(-n2cc(-c3ccc(N(C)C)cc3)[n+]3c2CCCCC3)cc1 here?
**A.** -17.4% (active)

**Q.** With Cc1cc(Cl)ccc1NC(=O)c1cc2ccccc2cc1O as the compound, how does the growth read?
**A.** -9.61% (active)

**Q.** Which growth does the source give for O=C(Nc1ccncc1)C(=O)c1cn(S(=O)(=O)c2cc(Cl)cc(Cl)c2)c2ccccc12 here?
**A.** 41.6%

**Q.** Which growth does the source give for CCN(CC)c1ccc(/C=C\C(=O)c2ccc(NC(C)=O)cc2)cc1 here?
**A.** 10.7%

**Q.** With CC(=O)c1cc(C(=O)c2ccc3c(c2)Sc2ccccc2N3)c2cc(C)ccn12 as the compound, how does the growth read?
**A.** -3.41% (active)

**Q.** CNC(=S)NC(C)(C)C was tested. Which growth did it give?
**A.** 111%

**Q.** CCO/C=N/C1=C(C#N)C(c2ccc(OC)cc2)c2sc3c(C)cccc3c2O1 (stereo not given) was tested. Which growth did it give?
**A.** -13% (active)

**Q.** Which growth does the source give for Cc1ccc(C(=O)C(Br)C(Br)c2ccccc2)cc1 (stereo not given) here?
**A.** 42.8%

**Q.** Nc1nc2c(nnn2Cc2ccc(Cl)c(Cl)c2)c(=O)[nH]1 was tested. Which growth did it give?
**A.** 103%

**Q.** Which growth does the source give for Cc1c(Cl)cccc1NS(=O)(=O)c1ccccc1 here?
**A.** 93.2%

**Q.** How did the growth turn out when COc1ccc(-c2nc(SCC(=O)Nc3nc4ccc(C)cc4s3)[nH]c(=O)c2C#N)cc1OC was run?
**A.** 100%

**Q.** O=C(CN1CCCCC1)Sc1nnc2sc3ccccc3n12 was tested. Which growth did it give?
**A.** 97.1%

**Q.** Cn1c(-c2nonc2NC(=O)c2ccc(F)cc2)nc2ccccc21 was tested. Which growth did it give?
**A.** 99.5%

**Q.** With O=C1C(=O)c2c(nc3ncccn23)-c2ccccc21 as the compound, how does the growth read?
**A.** -64.9% (active)

**Q.** How did the growth turn out when COc1ccc(CCN2C(=O)CSC2=S)cc1 was run?
**A.** 12.9%

**Q.** Clc1ncnc2nc[nH]c12 was tested. Which growth did it give?
**A.** 108%

**Q.** With COc1cc(-c2nn(-c3cccc(NC(=O)Nc4cccc(C(F)(F)F)c4)c3)cc2-c2ccncc2)ccc1Cl as the compound, how does the growth read?
**A.** -27.6% (active)

**Q.** Which growth does the source give for O=C(NCCO)Nc1ccc(-c2nc(N3CCOCC3)c3cccn3n2)cc1 here?
**A.** -24.2% (active)

**Q.** How did the growth turn out when O=C(c1c[nH]c2ccccc12)c1n[nH]c(=S)n1-c1cccc(Br)c1 was run?
**A.** 98.7%

**Q.** c1csc(-c2[nH]nc3c2CCc2ccccc2-3)c1 was tested. Which growth did it give?
**A.** -18.7% (active)

**Q.** Brc1ccc(-c2cc(-c3ccc4c(c3)OC=CO4)n[nH]2)s1 was tested. Which growth did it give?
**A.** -13.5% (active)
